From PubChem BioAssay
Shown are actives, neighbours in structure and some others; about 2.8% of the full set was active somewhere.
SENP8 block-1 – blocks the human protease SENP8 | Q96LD8 | purified SENP8, Z-RLRGG-aminoluciferin cleavage, luminescence | inhibition, % at 10 µM | actives 1.2% (n = 330,000) | AID 2540; in the data active = inhibition above about 50%
SENP6 inh – SENP6 protease inhibition | Q9GZR1 | Recombinant SENP6 catalytic domain, aminoluciferin luminescence | inhibition, % at 10 µM | actives 1.8% (n = 330,000) | AID 2599;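 active = inhibition above about 50% at the single tested dose, limit read from the data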;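 also: plate controls were DMSO wells with enzyme for no effect and DMSO wells lacking enzyme for full effect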
Target sequence (Q9GZR1 628-1112 limits assumed): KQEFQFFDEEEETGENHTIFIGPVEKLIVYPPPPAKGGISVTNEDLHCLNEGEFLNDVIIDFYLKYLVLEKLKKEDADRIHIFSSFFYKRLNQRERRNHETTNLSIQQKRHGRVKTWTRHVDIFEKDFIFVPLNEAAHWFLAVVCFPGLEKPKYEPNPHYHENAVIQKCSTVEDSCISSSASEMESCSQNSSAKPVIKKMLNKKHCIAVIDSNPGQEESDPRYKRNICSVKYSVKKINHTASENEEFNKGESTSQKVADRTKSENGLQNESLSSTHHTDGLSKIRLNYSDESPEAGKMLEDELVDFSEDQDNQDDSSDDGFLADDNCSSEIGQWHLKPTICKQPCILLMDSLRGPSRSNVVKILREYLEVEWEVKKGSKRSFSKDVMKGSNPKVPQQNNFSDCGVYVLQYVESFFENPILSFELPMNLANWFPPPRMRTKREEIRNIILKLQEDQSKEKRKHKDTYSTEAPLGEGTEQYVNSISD
HSP90 inh – HSP90 refolding inhibition in rabbit reticulocyte lysate | luciferase refolding luminescence, 3 h | inhibition, % at 5.6 µM | actives 0.91% (n = 290,000);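 active = inhibition above the screen-wide mean plus 3 SD, computed separately per campaign, cut at about 16% in these data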;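 also: 0% = DMSO wells and 100% = 60 µM geldanamycin wells; inhibitors lower the luminescence because luciferase stays unfolded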
Platelet DG rel – modulates dense granule release in human platelets; human platelet-rich plasma, SFLLRN dense granule ATP release, luminescence; actives 0.22% (n = 300,000); inhibition, %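 (compounds screened at 7.5 µM in platelet-rich plasma)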; AID 1663;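 active = mean replicate score, as percent of positive control, at or above 50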
SENP8 block-2 – SENP8 (human) protease inhibition; actives 0.64% (n = 360,000); recombinant SENP8, Nedd8 substrate fluorescence; inhibition, % at 20 µM; in the data active = inhibition mostly above about 40%, no sharp cut-off; inactive = mostly below about 27%
SENP7 inh – SENP7 protease inhibition; recombinant SENP7, Z-RLRGG-aminoluciferin luminescence, 40 min; inhibition, % at 5 µM; actives 1.5% (n = 330,000); AID 434973;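 active = inhibition above about 50% at the single test dose, limit read from the data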;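 also: plate controls were DMSO with enzyme for no effect and no enzyme buffer wells for full effect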
HSP90 confirm – HSP90 inhibition, confirmation assay. shares compounds with HSP90 inh. rabbit reticulocyte lysate, luciferase refolding luminescence, 3 h. inhibition, % at 5.9 µM. actives 64% (n = 2,300); in the data active = inhibition above about 18%;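 also: 0% = vehicle wells and 100% = reference inhibitor wells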
luciferase ctr – blocks native firefly luciferase in HSP90 counter-screen | shares compounds with HSP90 inh | purified native firefly luciferase, luminescence | inhibition, % at 5.9 µM | actives 48% (n = 2,300);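 active = inhibition above the mean inhibition of all tested sample wells plus 3 SD, cut at about 10% in these data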;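 also: 0% = DMSO with luciferase and 100% = wells lacking luciferase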
SENP8 conf – confirmation of human SENP8 protease inhibitors. Recombinant SENP8, Z-RLRGG-aminoluciferin luminescence, 60 min. actives 40% (n = 6,200). inhibition, % at 12.5 µM. shares compounds with SENP7 inh;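 active = mean inhibition across replicates above about 50%, limit read from the data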
SENP6 conf – confirmation of human SENP6 protease inhibitors. shares compounds with SENP7 inh. recombinant SENP6, Z-RLRGG-aminoluciferin luminescence. inhibition, % at 12.5 µM. actives 58% (n = 6,200)
SENP7 conf – human SENP7 inhibition, confirmed; recombinant SENP7, Z-RLRGG-aminoluciferin luminescence, 40 min; shares compounds with SENP7 inh; inhibition, % at 12.5 µM; actives 69% (n = 6,200)
Casp3 select – caspase-3 inhibition (SENP selectivity assay); purified caspase-3, Z-DEVD-aminoluciferin luminescence, 60 min; inhibition, % at 12.5 µM; AID 488918; actives 60% (n = 6,200); shares compounds with SENP7 inh;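 active = mean inhibition above about 50%, limit read from the data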;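 also: plate controls were enzyme with DMSO for no effect and wells without caspase-3 for full effect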
SENP luc ctr – interferes with luciferase luminescence in SENP counter-screen | Pre-incubated SENP8/Z-RLRGG-aminoluciferin, luciferase luminescence interference | actives 39% (n = 6,200) | inhibition, % at 12.5 µM | shares compounds with SENP7 inh;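 active = mean inhibition above about 50% when retested at one dose, limit read from the data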;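 also: plate controls were DMSO wells with completed reaction for no effect and substrate without enzyme for full effect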
Numbers without * were called inactive; . = no result shown.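 The calls were made as follows, unless noted: active = mean inhibition above about 50% in the one-dose retest (limit read from the data); inactive = the rest.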

SMILES	SENP8 block-1	SENP6 inh	HSP90 inh	Platelet DG rel	SENP8 block-2	SENP7 inh	HSP90 confirm	luciferase ctr	SENP8 conf	SENP6 conf	SENP7 conf	Casp3 select	SENP luc ctr
O=C(NCCCO)c1nc2ccccc2s1	4	-10	-1	-5	16	9	.	.	.	.	.	.	.
O=C(/C=C/Nc1ccc(Br)cc1F)c1ccccc1	94*	94*	23*	50*	-27	100*	84*	78*	-27	15	36	65*	9
CSc1nnc(NC(=O)c2ccc3c(c2)OCO3)s1	90*	96*	54*	5	-109	97*	82*	72*	30	38	64*	51*	12
N/C(=N\OC(=O)c1cccc(F)c1)c1cccc([N+](=O)[O-])c1	-13	30	0	-5	17	28	.	.	.	.	.	.	.
CC(C)(C)C(=O)c1c(N)[nH]c(C(=O)c2ccccc2)c1-c1ccc(C(F)(F)F)cc1	.	.	.	.	18	.	.	.	.	.	.	.	.
N#Cc1ccsc1NC(=O)COC(=O)c1ccc(Br)o1	2	2	.	.	-38	0	.	.	.	.	.	.	.
N#Cc1c(N(CCO)CCO)nc(N)c2c(N)nc3c(c12)CC(=O)N3CC1CCCO1 (stereo unspecified)	67*	-13	0	-1	-408	39	.	.	-6	3	-6	1	3
O=C(/C=C/c1ccccc1)c1ccc2c(c1)OCCCCO2	40	88*	33*	10	23	68*	33*	29*	72*	59*	23	15	76*
CC1CCCN(c2ccc3nc4ccccc4c(=O)n3n2)C1 (stereo unspecified)	35	61*	36*	1	-176	50	60*	38*	46	52*	81*	83*	20
NC(=O)C1CCN(C(=O)c2cccc(S(=O)(=O)N3CCCC3)c2)CC1	4	5	.	.	11	-3	.	.	.	.	.	.	.
CN(CC(=O)NCC1CCCO1)S(=O)(=O)c1ccc2ccccc2c1 (stereo unspecified)	.	.	.	.	0	.	.	.	.	.	.	.	.
Cc1cnc(NC(=O)c2cc3c(s2)CCCC3)s1	81*	88*	43*	2	-86	85*	66*	64*	88*	88*	97*	79*	56*
Cc1cc(C(=O)COC(=O)c2ccccc2O)c(C)n1Cc1cccs1	93*	92*	82*	9	-8	95*	86*	84*	93*	98*	101*	93*	51*
O=C1CCC(=O)N1c1ccc(-c2nc3ccccc3s2)cc1	70*	89*	46*	35	-45	94*	74*	66*	42	62*	83*	72*	26
CC(=O)c1ccc(Nc2nc3ccc(C)cc3n3cnnc23)cc1	5	-12	1	-4	-297	3	.	.	.	.	.	.	.
COc1ccc2cc(-c3ccccc3)ncc2c1	92*	95*	20*	41	-194	98*	24*	10*	79*	95*	96*	86*	33
N#CCc1ccc(-c2cccc3nccn23)cc1	.	.	.	.	-493	.	.	.	.	.	.	.	.
Cc1cc(N2CCOCC2)n2ncc(-c3ccccc3)c2n1	40	47	51*	5	-260	57*	67*	62*	55*	55*	84*	63*	30
CN1N=C2c3ccccc3CCC2C1c1ccc(Cl)cc1 (stereo unspecified)	59*	31	23*	8	-195	7	34*	16*	-5	-2	1	-1	-2
Cc1c(C)c2ccc(OCC(=O)Nc3ccccn3)c(C)c2oc1=O	92*	98*	96*	52*	-260	100*	100*	91*	59*	88*	39	93*	20
COc1cccc(C(=O)NCC(c2ccco2)N2CCOCC2)c1 (stereo unspecified)	1	-10	.	2	12	-7	.	.	.	.	.	.	.
COc1ccc(/C(N)=N/OC(=O)c2ccco2)cc1	84*	91*	41*	14	17	24	60*	43*	89*	90*	98*	91*	86*
O=C1NN=C2CCCCCC12 (stereo unspecified)	.	.	.	.	12	.	.	.	.	.	.	.	.
O=C(Nc1ccccn1)c1onc2c1CCCC2	84*	87*	36*	28	10	94*	76*	68*	9	90*	100*	95*	83*
CC1(C(=O)NS(=O)(=O)c2cccc(F)c2)CCN1C(=O)Cc1cccc2ccccc12 (stereo unspecified)	.	.	.	.	10	.	.	.	.	.	.	.	.
SMILES	SENP8 block-1	SENP6 inh	HSP90 inh	Platelet DG rel	SENP8 block-2	SENP7 inh	HSP90 confirm	luciferase ctr	SENP8 conf	SENP6 conf	SENP7 conf	Casp3 select	SENP luc ctr
COC(=O)c1ccc(S(=O)(=O)N2C3CCC2CC(NC(=O)C2CC2)C3)cc1 (stereo unspecified)	-1	-12	-4	2	4	4	.	.	.	.	.	.	.
COc1ccc(C(=O)Nc2ccc3ncccc3c2)cc1	79*	81*	29*	7	0	87*	49*	29*	3	86*	98*	89*	30
S=C(Nc1ccccc1)N1N=CCC1c1ccccc1 (stereo unspecified)	-18	-17	2	-3	-14	-11	.	.	.	.	.	.	.
O=C(COc1ccc(F)cc1Br)NCCCN1CCCC1=O	12	-2	.	.	-2	2	.	.	.	.	.	.	.
CCOCC(=O)Nc1cc(C(=O)Nc2ccccc2)ccc1Cl	14	26	-3	13	29	33	.	.	.	.	.	.	.
CCOc1cc(C2C(C(=O)c3ccco3)=C(O)C(=O)N2CC2CCCO2)ccc1O (stereo unspecified)	4	16	0	-2	13	4	.	.	.	.	.	.	.
